Assay results: PubChem BioAssay (Tox21)
The source made the active and inactive calls. Calls follow the shape of the full dose curve.

target: Acetylcholinesterase (Homo sapiens) (UniProt P22303); assay: Acetylcholinesterase (AChE) small molecule antagonists: enzyme-based qHTS assay (AID 1347397); conditions: Potency: AChE enzyme activity inhibition; series mostly up to 115 µM; activity change, negative = inhibition: at the top concentration; also: nearly all actives have a fitted effect of over 55% in size
Text: National Center for Advancing Translational Sciences [NCATS]
Division of Preclinical Innovation [DPI]
U.S. Environmental Protection Agency [EPA]
National Institutes of Environmental Health Sciences [NIEHS]
National Toxicology Program [NTP]
U.S. Food and Drug Administration [FDA]
Acetylcholinesterase (AChE) is the primary cholinesterase in the body that hydrolyzes a key neurotransmitter, acetylcholine. Inhibition of AChE activity can lead to neurotoxicity. The known inhibitors include organophosphorous pesticides (OP), chemical warfare agents, drugs, and various phytochemicals.
An enzyme-based assay with the recombinant human AChE and Amplite Colormetric acetylcholinesterase assay kit (AAT Bioquest, Sunnyvale, CA) was used to evaluate the chemicals in the Tox21 10K library that inhibit AChE activity. The assay uses 5, 5-dithiobis-(2-nitrobenzoic acid) (DTNB) to quantify the thiocholine produced from the hydrolysis of acetylthiocholine by AChE.
Tox21 Assay Protocol Summary:
For the enzyme-based AChE assay, recombinant human AChE (50 mU/mL) in 4 uL/well was dispensed into black, clear-bottom 1536-well plates using a Multidrop Combi dispenser (Thermo Scientific, MA). Then, 23 nL of compound or DMSO (vehicle control) was transferred into the assay plates by a Pintool Station (Wako Automation, CA). The plates were incubated for 30 min at room temperature, followed by the addition of 4 uL of colorimetric detection cocktail solution (DTNB, acetylthiocholine) into each well using a Flying Reagent Dispenser (Beckman Coulter, CA) and then 10 min incubation at room temperature.
% is scaled to controls: 0 for no effect and ±100 for the full control effect; potency is read from the fitted curve at half-maximal effect.

Sequence of Acetylcholinesterase (Homo sapiens) (P22303 whole entry, looked up): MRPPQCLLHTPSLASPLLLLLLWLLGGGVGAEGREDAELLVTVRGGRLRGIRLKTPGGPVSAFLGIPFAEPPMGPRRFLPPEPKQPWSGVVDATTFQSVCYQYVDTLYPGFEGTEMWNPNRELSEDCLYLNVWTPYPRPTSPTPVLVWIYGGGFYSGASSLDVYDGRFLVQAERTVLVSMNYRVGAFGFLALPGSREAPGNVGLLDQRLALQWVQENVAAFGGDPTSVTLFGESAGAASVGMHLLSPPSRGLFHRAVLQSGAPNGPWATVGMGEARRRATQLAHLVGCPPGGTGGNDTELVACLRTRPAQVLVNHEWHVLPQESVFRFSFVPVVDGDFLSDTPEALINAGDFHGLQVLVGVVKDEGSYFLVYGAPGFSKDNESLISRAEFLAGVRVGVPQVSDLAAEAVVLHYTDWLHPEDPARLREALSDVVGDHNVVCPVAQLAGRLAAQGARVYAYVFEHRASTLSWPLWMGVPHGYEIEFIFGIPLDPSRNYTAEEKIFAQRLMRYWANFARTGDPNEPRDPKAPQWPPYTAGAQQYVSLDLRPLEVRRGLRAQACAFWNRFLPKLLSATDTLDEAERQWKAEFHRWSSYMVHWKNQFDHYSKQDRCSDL

| Compound | activity change, negative = inhibition | Potency |
| --- | --- | --- |
| O=[N+]([O-])C(Br)Br | 0.269% (inactive) |  |
| CSC(=O)c1c(C(F)F)nc(C(F)(F)F)c(C(=O)SC)c1CC(C)C | 0.0057% (inactive) |  |
| CN(C)c1ccc(N)cc1 |  | 61.8 µM (active) |
| Nc1c(Cl)c(Cl)c(Cl)c(Cl)c1Cl | 5.28% (inactive) |  |
| CCNc1nc(NC(C)C(C)C)nc(SC)n1 (stereo not given) | -2.06% (inactive) |  |
| CCCCN(CCCC)C(=S)[S-].CCCCN(CCCC)C(=S)[S-].[Ni+2] | 0.424% [at 53 µM] (inactive) |  |
| O=S1(=O)OCC2C(CO1)C1(Cl)C(Cl)=C(Cl)C2(Cl)C1(Cl)Cl (stereo not given) | 0.518% (inactive) |  |
| CSSC | 0.209% (inactive) |  |
| Clc1cc(Cl)c(-c2cc(Cl)c(Cl)cc2Cl)cc1Cl | 0.679% [at 53 µM] (inactive) |  |
| COP(=S)(OC)Oc1ccc([N+](=O)[O-])c(C)c1 | -23.9% (inactive) |  |
| CN1[C@@H]2CC[C@H]1CC(O)C2 (stereo not given in full) | 0.543% (inactive) |  |
| Cc1cccc(Cc2cnc[nH]2)c1C | -0.585% [at 53 µM] (inactive) |  |
| NC(=O)C(Cl)Cl | 1.36% (inactive) |  |
| CCN(CC)Cc1nccn1-c1ccc([N+](=O)[O-])cc1C(=O)c1ccccc1Cl | 0.993% [at 53 µM] (inactive) |  |
| Cc1c([N+](=O)[O-])cc2c(c1[N+](=O)[O-])C(C)(C)CC2(C)C | -3.88% (inactive) |  |
| COc1nc(C)nc(NC(=O)NS(=O)(=O)c2ccccc2Cl)n1 | 0.0013% (inactive) |  |
| Clc1ccc(C(Cl)(Cl)Cl)cc1Cl | -0.955% (inactive) |  |
| O.O.O.O=C([O-])[C@H]([O-])[C@@H]([O-])C(=O)[O-].O=C([O-])[C@H]([O-])[C@@H]([O-])C(=O)[O-].[K+].[K+].[Sb+3].[Sb+3] | 0.474% (inactive) |  |
| O=C(N[C@@H]1N=C(c2ccccc2F)c2cccc3c2N(CC3)C1=O)c1cc2ccccc2[nH]1 | -4.45% [at 53 µM] (inactive) |  |
| CC(=O)[O][Sn]([c]1ccccc1)([c]1ccccc1)[c]1ccccc1 | 2.17% (inactive) |  |

| Compound | activity change, negative = inhibition | Potency |
| --- | --- | --- |
| ClC1=C(Cl)[C@]2(Cl)[C@H]3[C@H]([C@@H]4C=C[C@H]3C4)[C@@]1(Cl)C2(Cl)Cl |  | inactive |
| CC1=C2C[C@H]3[C@@H](CC=C4C[C@@H](O)CC[C@@]43C)[C@@H]2CC[C@]12O[C@@H]1C[C@H](C)CN[C@H]1[C@H]2C | -0.789% [at 53 µM] (inactive) |  |
| COP(=S)(NC(C)C)Oc1ccc(C)cc1[N+](=O)[O-] (stereo not given) | -13.4% (inactive) |  |
| Cc1c([N+](=O)[O-])c(C)c([N+](=O)[O-])c(C(C)(C)C)c1[N+](=O)[O-] | -5.64% (inactive) |  |
| CCC(C)Nc1c([N+](=O)[O-])cc(C(C)(C)C)cc1[N+](=O)[O-] (stereo not given) | -0.455% (inactive) |  |
| S=C=Nc1ccccc1 | 0.256% (inactive) |  |
| CC[C@]1(O)CC[C@H]2[C@@H]3CCC4=CCCC[C@@H]4[C@H]3CC[C@@]21C | 0.405% [at 53 µM] (inactive) |  |
| CC(C)C(Br)C(=O)NC(N)=O (stereo not given) | 0.97% [at 53 µM] (inactive) |  |
| [O-][Cl+3]([O-])([O-])O | -0.312% (inactive) |  |
| Oc1ccc([C@H]2CNCc3c2ccc(O)c3O)cc1O | -18% [at 53 µM] (inactive) |  |
| N#Cc1c2ccccc2cc2ccccc12 | -4.66% (inactive) |  |
| CCCCC(CC)COC(=O)c1ccccc1C(=O)OCC(CC)CCCC (stereo not given) | -11% (inactive) |  |
| CCCCCCCc1ccc(O)cc1 | -14.3% (inactive) |  |
| CC(Cc1ccccc1)N(C)Cc1ccco1 (stereo not given) | -0.415% [at 53 µM] (inactive) |  |
| CC(C)=CC1C(C(=O)OC(C#N)c2cccc(Oc3ccccc3)c2)C1(C)C (stereo not given) | -4.02% (inactive) |  |
| CCC[CH2][Sn]([CH2]CCC)([O]C(C)=O)[O]C(C)=O | 0% (inactive) |  |
| CNN | 1.05% (inactive) |  |
| CC1CCCC1 | -0.405% (inactive) |  |
| COc1ccc2c3c1O[C@H]1[C@H](O)CC[C@H]4[C@@H](C2)N(C)CC[C@@]341 | 1.48% (inactive) |  |
| C=CC(=O)[O][Sn]([CH2]CCC)([CH2]CCC)[CH2]CCC | -1.94% (inactive) |  |
